# According to the supplement of paper PMC4466140:
# Legend:
# Assay in all cases: SPOT peptide array binding signal intensity (averaged, normalized) (arbitrary units (background-subtracted, floor 0; scale differs between SH3 domains)); higher = stronger binding of the SH3 domain to the peptide
# [1] = target: CaNbp2
# Summary of the method: (§1)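 Four yeast species supplied the SH3 domains, which were expressed as GST fusions in E. coli BL21(DE3) and purified on glutathione Sepharose. Incubation with cellulose membranes carrying synthetic 15-mer peptides, cysteines exchanged for serines, ran overnight at 4°C at 10 μg/ml in TBS-based blocking buffer. Binding signal is reported as normalized, background-subtracted spot intensity averaged over replicates, in arbitrary units not shared between domains.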
# [2] = target: CaRvs167
# Summary of the method: as §1
# [3] = target: CaRvs167-3
# Summary of the method: as §1
# [4] = target: CaSho1
# Summary of the method: as §1
# [5] = target: CaSla1-D1-D2
# Summary of the method: as §1
# [6] = target: CaSla1-D3
# Summary of the method: as §1
# [7] = target: ScAbp1
# Summary of the method: as §1
# [8] = target: ScBbc1
# Summary of the method: as §1
# [9] = target: ScBem1-D1
# Summary of the method: as §1
# [10] = target: ScBzz1-D1
# Summary of the method: as §1
# [11] = target: ScBzz1-D2
# Summary of the method: as §1
# [12] = target: ScCyk3
# Summary of the method: as §1
# [13] = target: ScFus1
# Summary of the method: as §1
# [14] = target: ScHof1
# Summary of the method: as §1
# [15] = target: ScHse1
# Summary of the method: as §1
# [16] = target: ScLsb1
# Summary of the method: as §1
# [17] = target: ScLsb2
# Summary of the method: as §1
# [18] = target: ScLsb3
# Summary of the method: as §1
# [19] = target: ScLsb4
# Summary of the method: as §1
# [20] = target: ScMyo3
# Summary of the method: as §1
# [21] = target: ScMyo5
# Summary of the method: as §1
# [22] = target: ScNbp2
# Summary of the method: as §1
# [23] = target: ScPex13
# Summary of the method: as §1
# [24] = target: ScRvs167
# Summary of the method: as §1
# [25] = target: ScSho1
# Summary of the method: as §1
# [26] = target: ScSla1-D1-D2
# Summary of the method: as §1
# [27] = target: ScSla1-D3
# Summary of the method: as §1
# [28] = target: SpAbp1-D1
# Summary of the method: as §1
# [29] = target: SpBbc1
# Summary of the method: as §1
# [30] = target: SpBzz1-D1
# Summary of the method: as §1
# [31] = target: SpBzz1-D2
# Summary of the method: as §1
# [32] = target: SpCyk3
# Summary of the method: as §1
# [33] = target: SpHof1
# Summary of the method: as §1
# [34] = target: SpHof1-2
# Summary of the method: as §1
# [35] = target: SpHof1-3
# Summary of the method: as §1
# [36] = target: SpHse1
# Summary of the method: as §1
# [37] = target: SpLsb1
# Summary of the method: as §1
# [38] = target: SpLsb4
# Summary of the method: as §1
# [39] = target: SpMyo1
# Summary of the method: as §1
# [40] = target: SpNbp2
# Summary of the method: as §1
# [41] = target: SpPex13
# Summary of the method: as §1
# [42] = target: SpRvs167
# Summary of the method: as §1
# [43] = target: SpSla1-D1-D2
# Summary of the method: as §1
# [44] = target: SpSla1-D3
# Summary of the method: as §1
# [45] = target: AgAbp1
# Summary of the method: as §1
# [46] = target: AgBbc1
# Summary of the method: as §1
# [47] = target: AgBem1-D1
# Summary of the method: as §1
# [48] = target: AgBzz1-D1
# Summary of the method: as §1
# [49] = target: AgBzz1-D2
# Summary of the method: as §1
# [50] = target: AgCyk3
# Summary of the method: as §1
# [51] = target: AgFus1
# Summary of the method: as §1
# [52] = target: AgHof1
# Summary of the method: as §1
# [53] = target: AgHse1
# Summary of the method: as §1
# [54] = target: AgLsb1
# Summary of the method: as §1
# [55] = target: AgLsb4
# Summary of the method: as §1
# [56] = target: AgMyo5
# Summary of the method: as §1
# [57] = target: AgNbp2
# Summary of the method: as §1
# [58] = target: AgRvs167
# Summary of the method: as §1
# [59] = target: AgSho1
# Summary of the method: as §1
# [60] = target: AgSla1-D1-D2
# Summary of the method: as §1
# [61] = target: AgSla1-D3
# Summary of the method: as §1
# [62] = target: CaAbp1-D1
# Summary of the method: as §1
# [63] = target: CaAbp1-D2
# Summary of the method: as §1
# [64] = target: CaBbc1
# Summary of the method: as §1
# [65] = target: CaBem1-D1
# Summary of the method: as §1
# [66] = target: CaBzz1-D1
# Summary of the method: as §1
# [67] = target: CaBzz1-D2
# Summary of the method: as §1
# [68] = target: CaCyk3
# Summary of the method: as §1
# [69] = target: CaFus1
# Summary of the method: as §1
# [70] = target: CaHof1
# Summary of the method: as §1
# [71] = target: CaHse1
# Summary of the method: as §1
# [72] = target: CaLsb1
# Summary of the method: as §1
# [73] = target: CaLsb4
# Summary of the method: as §1
# [74] = target: CaMyo5
# Summary of the method: as §1
binder,measurement,setting,value
SHRLWLYAAPKRPKT,SPOT peptide array binding signal intensity,[1],133
same,SPOT peptide array binding signal intensity,[2],14
same,SPOT peptide array binding signal intensity,[3],24.5
same,SPOT peptide array binding signal intensity,[4],149
same,SPOT peptide array binding signal intensity,[5],10.5
same,SPOT peptide array binding signal intensity,[6],17.8
same,SPOT peptide array binding signal intensity,[7],41
same,SPOT peptide array binding signal intensity,[8],7.75
same,SPOT peptide array binding signal intensity,[9],19
same,SPOT peptide array binding signal intensity,[10],42
same,SPOT peptide array binding signal intensity,[11],71
same,SPOT peptide array binding signal intensity,[12],20
same,SPOT peptide array binding signal intensity,[13],260
same,SPOT peptide array binding signal intensity,[14],3.25
same,SPOT peptide array binding signal intensity,[15],404
same,SPOT peptide array binding signal intensity,[16],0.5
same,SPOT peptide array binding signal intensity,[17],3
same,SPOT peptide array binding signal intensity,[18],64
same,SPOT peptide array binding signal intensity,[19],≤ 0
same,SPOT peptide array binding signal intensity,[20],10
same,SPOT peptide array binding signal intensity,[21],18.5
same,SPOT peptide array binding signal intensity,[22],30
same,SPOT peptide array binding signal intensity,[23],8.75
same,SPOT peptide array binding signal intensity,[24],18.3
same,SPOT peptide array binding signal intensity,[25],309
same,SPOT peptide array binding signal intensity,[26],32
same,SPOT peptide array binding signal intensity,[27],5
same,SPOT peptide array binding signal intensity,[28],45
same,SPOT peptide array binding signal intensity,[29],5
same,SPOT peptide array binding signal intensity,[30],171
same,SPOT peptide array binding signal intensity,[31],0.5
same,SPOT peptide array binding signal intensity,[32],3
same,SPOT peptide array binding signal intensity,[33],84
same,SPOT peptide array binding signal intensity,[34],24.5
same,SPOT peptide array binding signal intensity,[35],216
same,SPOT peptide array binding signal intensity,[36],157
same,SPOT peptide array binding signal intensity,[37],35.5
same,SPOT peptide array binding signal intensity,[38],38.5
same,SPOT peptide array binding signal intensity,[39],7.5
same,SPOT peptide array binding signal intensity,[40],30
same,SPOT peptide array binding signal intensity,[41],23
same,SPOT peptide array binding signal intensity,[42],7.33
same,SPOT peptide array binding signal intensity,[43],3
same,SPOT peptide array binding signal intensity,[44],15
PSRRAPLQLPQLVNK,SPOT peptide array binding signal intensity,[45],15
same,SPOT peptide array binding signal intensity,[46],8.5
same,SPOT peptide array binding signal intensity,[47],26
same,SPOT peptide array binding signal intensity,[48],13
same,SPOT peptide array binding signal intensity,[49],35
same,SPOT peptide array binding signal intensity,[50],≤ 0
same,SPOT peptide array binding signal intensity,[51],≤ 0
same,SPOT peptide array binding signal intensity,[52],36.5
same,SPOT peptide array binding signal intensity,[53],≤ 0
same,SPOT peptide array binding signal intensity,[54],214
same,SPOT peptide array binding signal intensity,[55],≤ 0
same,SPOT peptide array binding signal intensity,[56],≤ 0
same,SPOT peptide array binding signal intensity,[57],3
same,SPOT peptide array binding signal intensity,[58],≤ 0
same,SPOT peptide array binding signal intensity,[59],≤ 0
same,SPOT peptide array binding signal intensity,[60],6
same,SPOT peptide array binding signal intensity,[61],1.5
same,SPOT peptide array binding signal intensity,[62],89.5
same,SPOT peptide array binding signal intensity,[63],52
same,SPOT peptide array binding signal intensity,[64],279
same,SPOT peptide array binding signal intensity,[65],11.5
same,SPOT peptide array binding signal intensity,[66],130
same,SPOT peptide array binding signal intensity,[67],41.8
same,SPOT peptide array binding signal intensity,[68],3
same,SPOT peptide array binding signal intensity,[69],23.5
same,SPOT peptide array binding signal intensity,[70],≤ 0
same,SPOT peptide array binding signal intensity,[71],≤ 0
same,SPOT peptide array binding signal intensity,[72],≤ 0
same,SPOT peptide array binding signal intensity,[73],17
same,SPOT peptide array binding signal intensity,[74],≤ 0
same,SPOT peptide array binding signal intensity,[1],324
same,SPOT peptide array binding signal intensity,[2],6
same,SPOT peptide array binding signal intensity,[3],≤ 0
same,SPOT peptide array binding signal intensity,[4],6
same,SPOT peptide array binding signal intensity,[5],21
same,SPOT peptide array binding signal intensity,[6],≤ 0
same,SPOT peptide array binding signal intensity,[7],13
same,SPOT peptide array binding signal intensity,[8],11.5
same,SPOT peptide array binding signal intensity,[9],11
same,SPOT peptide array binding signal intensity,[10],12
same,SPOT peptide array binding signal intensity,[11],10
same,SPOT peptide array binding signal intensity,[12],≤ 0
same,SPOT peptide array binding signal intensity,[13],≤ 0
same,SPOT peptide array binding signal intensity,[14],0.5
same,SPOT peptide array binding signal intensity,[15],35.5
same,SPOT peptide array binding signal intensity,[16],123
same,SPOT peptide array binding signal intensity,[17],5
same,SPOT peptide array binding signal intensity,[18],86
same,SPOT peptide array binding signal intensity,[19],≤ 0
same,SPOT peptide array binding signal intensity,[20],≤ 0
same,SPOT peptide array binding signal intensity,[21],1.5
same,SPOT peptide array binding signal intensity,[22],17
same,SPOT peptide array binding signal intensity,[23],≤ 0
same,SPOT peptide array binding signal intensity,[24],5.67
same,SPOT peptide array binding signal intensity,[25],35
same,SPOT peptide array binding signal intensity,[26],394
same,SPOT peptide array binding signal intensity,[27],32
same,SPOT peptide array binding signal intensity,[28],59
same,SPOT peptide array binding signal intensity,[29],≤ 0
same,SPOT peptide array binding signal intensity,[30],134
